# Data taken from PubChem BioAssay (NCATS).
# Inconclusive results are not listed. The source made the active and inactive calls. The call rests on the fitted dose curve; in most records, active means well fitted activation curve with a large enough effect in the main read-out, with a control signal flat (not every such curve was filed as active); inconclusive means small, poorly fitted or top-dose-only effect, or effect the other way, or a change in a side signal; inactive means flat fitted curve, though single readings scatter.
# Molecular target: 3',5'-cyclic-AMP phosphodiesterase 4B (Homo sapiens) (UniProt Q07343)
# Assay: qHTS Assay for Inhibitors of PDE-IV (AID 607); further: % of control where 0% means no effect
# Conditions: HEK293 ACTOne CNG channel cells, membrane potential fluorescence; series mostly up to 22.9 µM; activation (PDE inhibition): at the top concentration
# In short: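 Live HEK293 cells with a modified cyclic nucleotide-gated (CNG) channel report intracellular cAMP via membrane-potential dye fluorescence (ex 535/em 590 nm). Endogenous PDE-IV was targeted. Compounds were tested at up to 22.9 uM final; RO 20-1724 100 uM served as control.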
# 3',5'-cyclic-AMP phosphodiesterase 4B (Homo sapiens), sequence (Q07343 whole entry, looked up): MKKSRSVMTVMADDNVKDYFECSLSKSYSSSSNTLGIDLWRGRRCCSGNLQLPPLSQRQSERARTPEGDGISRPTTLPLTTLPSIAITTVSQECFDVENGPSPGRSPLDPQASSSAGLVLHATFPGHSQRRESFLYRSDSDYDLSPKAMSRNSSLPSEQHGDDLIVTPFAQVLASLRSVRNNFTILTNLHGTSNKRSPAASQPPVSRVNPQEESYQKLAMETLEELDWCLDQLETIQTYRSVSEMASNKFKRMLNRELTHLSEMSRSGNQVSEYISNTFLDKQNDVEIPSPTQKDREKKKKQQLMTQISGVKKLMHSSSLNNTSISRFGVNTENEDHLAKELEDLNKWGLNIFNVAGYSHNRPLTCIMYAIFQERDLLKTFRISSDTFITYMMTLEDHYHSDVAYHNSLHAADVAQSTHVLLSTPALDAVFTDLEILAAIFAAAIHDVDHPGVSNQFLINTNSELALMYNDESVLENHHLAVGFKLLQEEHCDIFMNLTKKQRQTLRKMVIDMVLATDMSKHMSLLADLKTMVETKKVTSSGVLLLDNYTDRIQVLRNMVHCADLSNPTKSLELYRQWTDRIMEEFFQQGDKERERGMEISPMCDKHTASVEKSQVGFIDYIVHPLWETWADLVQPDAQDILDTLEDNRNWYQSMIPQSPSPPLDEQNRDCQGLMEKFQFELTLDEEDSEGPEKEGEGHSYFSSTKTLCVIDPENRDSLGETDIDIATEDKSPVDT
row,SMILES,activation (PDE inhibition)
1,O=C(O)[C@H](Cc1ccccc1)N1C(=O)c2ccccc2C1=O,-2.63% (inactive)
2,COC(=O)c1cc(=O)[nH]c(=O)[nH]1,4.74% (inactive)
3,O=C1CCC[C@H]1C(=O)Nc1ccc2ccccc2c1,14% (inactive)
4,COCCn1c(=O)cnc2cnc(N3CCNCC3)nc21,1.91% (inactive)
5,N[C@@H](CNO)C(=O)O,0.614% (inactive)
6,C[C@@H](SCc1ccccc1)C(=O)O,10.4% (inactive)
7,C[N+](C)(C)CC(=O)N/N=C\c1c(O)ccc2ccccc12,1.73% (inactive)
8,O=C(O)CCn1cnc2c(=S)nc[nH]c21,5.62% (inactive)
9,CCOC(=O)c1c(O)[nH]c(=O)c(CC)c1C,7.55% (inactive)
10,Nc1ccc(Cc2ccc(N)c(C(=O)O)c2)cc1C(=O)O,-8.69% (inactive)
11,O=S(=O)(c1ccccc1)N1CCN(S(=O)(=O)c2ccccc2)c2ccccc21,6.34% (inactive)
12,CN1[C@@H](c2ccccc2)CC(=NO)C[C@H]1c1ccccc1,8.57% (inactive)
13,CC(C)[C@@H](C(=O)O)N1C(=O)c2ccccc2C1=O,10.7% (inactive)
14,O=c1c2ccccc2c2ccccc2c(=O)n1-c1cc2c3ccccc3ccc2c2ccccc12,6.91% (inactive)
15,O=C(O)c1cncc(C(=O)O)c1,7.75% (inactive)
16,CC(C)=C[C@H]1[C@@H](COC(=O)c2cc3c(cc2Cl)OCO3)C1(C)C,15.2% (inactive)
17,O=C(O)CCCSc1nc2ccccc2s1,10.8% (inactive)
18,O=C(O)/C(Cc1cn[nH]n1)=N\O,10.8% (inactive)
19,O=C(O)C(=Cc1ccnc2ccccc12)C(=O)O,6.23% (inactive)
20,Cn1c(=O)c2c(ncn2CCSS(=O)(=O)O)n(C)c1=O,-3.56% (inactive)

row,SMILES,activation (PDE inhibition)
1,C=CCNS(=O)(=O)c1ncnc2nc[nH]c12,-3.22% (inactive)
2,CN1CCN(CCCNN)CC1,-3.16% (inactive)
3,c1ccc(CN2COc3c(ccc4c5c(ccc34)CN(Cc3ccccc3)CO5)C2)cc1,9.1% (inactive)
4,CCCS(=O)(=O)O,-3.21% (inactive)
5,CC(=O)CSCc1ccccn1,13.6% (inactive)
6,CC(C)[C@H](Nc1ncnc2nc[nH]c12)C(=O)O,10.4% (inactive)
7,Nc1nc2c(ncn2[C@H]2CC[C@@H](CO)O2)c(=O)n1C(=O)c1ccccc1,2.86% (inactive)
8,CC1=C(/C=C\C(=O)O)C(C)(C)CCC1,-1.31% (inactive)
9,C[n+]1cccc(/C=C\c2ccc3cccc(O)c3n2)c1,1.04% (inactive)
10,COc1ccc(Br)c2c1C[C@H](C(=O)O)CC2,29.5% (inactive)
11,COC(=O)c1cc(-c2ccc3ccccc3c2)[nH]c(=O)c1C#N,-0.478% (inactive)
12,O=C(O)[C@H]1O[C@H]1C(=O)O,-1.17% (inactive)
13,COc1cc(C(=O)O)c([N+](=O)[O-])c(OC)c1OC,-3.91% (inactive)
14,C[C@H](NCCN(C)C)[C@@H]1CCC2C3CCc4cc(O)ccc4[C@H]3CCC21C (stereo not given in full),13.6% (inactive)
15,O=C(O)/C(Cc1ccc([N+](=O)[O-])cc1)=N/O,-0.244% (inactive)
16,C(=N/Nc1ccccn1)/c1cccnc1,0.456% (inactive)
17,CC1=NNC(=S)NCCCN2CCN(CCCNC(=S)NN=C(C)C=NNC(=S)NCCCN3CCN(CCCNC(=S)NN=C1)CC3)CC2,-2.9% (inactive)
18,CN(C)CCN1C(=O)CC[C@]2(C)C1=CC[C@@H]1[C@@H]2CC[C@]2(C)[C@H]1CC[C@]2(C)O,3.38% (inactive)
19,Nc1ccccc1N=Nc1c(S(=O)(=O)O)cc2cc(S(=O)(=O)O)cc(O)c2c1O,-1.81% (inactive)
20,N#C[C@H](C(=O)O)C(c1c(Cl)cccc1Cl)[C@H](C#N)C(=O)O,0.304% (inactive)
